# Laboratory results: the supplement of paper PMC8728848
# Only a selection was taken, and the strongest signals are over-represented in it overall.
# Legend:
# Assay in all cases: glycan array binding signal (z-score within array); higher = stronger binding
# Settings in all cases: glycan notation: IUPAC condensed, linker removed
# [1] = target: Fuc(a1-2)Gal(b1-4)GlcNAc(b1-3)Gal(b1-4)GlcNAc(b1-2)Man(a1-3)[Fuc(a1-2)Gal(b1-4)GlcNAc(b1-3)Gal(b1-4)GlcNAc(b1-2)Man(a1-6)]Man(b1-4)GlcNAc(b1-4)GlcNAc
# Method in brief: (§1)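 Glycan array data were curated from 3228 arrays in the Consortium for Functional Glycomics database and kept only where the protein sequence was available. Glycan names were converted to IUPAC-condensed notation, and columns mapping to the same glycan were averaged. The binding signal is a within-array Z-score, averaged across arrays of the same protein sequence at different concentrations or buffers and across linkers. Negative Z-scores can be read as non-binding.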
# Fuc(a1-2)[Gal(a1-3)]Gal = target: Fuc(a1-2)[Gal(a1-3)]Gal
# Method in brief: as §1
# [2] = target: Fuc(a1-2)[Gal(a1-3)]Gal(b1-3)GalNAc(b1-3)Gal(a1-4)Gal(b1-4)Glc
# Method in brief: as §1
# [3] = target: Fuc(a1-2)[GalNAc(a1-3)]Gal
# Method in brief: as §1
# [4] = target: Gal(a1-3)Gal(b1-3)GlcNAc(b1-3)GalNAc
# Method in brief: as §1
# [5] = target: Gal(a1-3)Gal(b1-4)GlcNAc(b1-3)GalNAc
# Method in brief: as §1
# [6] = target: Gal(a1-4)Gal(b1-4)GlcNAc(b1-2)Man(a1-3)[Gal(a1-4)Gal(b1-4)GlcNAc(b1-2)Man(a1-6)]Man(b1-4)GlcNAc(b1-4)GlcNAc
# Method in brief: as §1
# [7] = target: Gal(b1-3)GlcNAc(b1-3)Gal(b1-4)GlcNAc(b1-6)[Gal(b1-3)GlcNAc(b1-3)]Gal(b1-4)Glc
# Method in brief: as §1
# [8] = target: Gal(b1-3)[Fuc(a1-4)]GlcNAc(b1-6)GalNAc
# Method in brief: as §1
# Gal(b1-4)GlcNAc(b1-2)Man = target: Gal(b1-4)GlcNAc(b1-2)Man
# Method in brief: as §1
# [9] = target: Gal(b1-4)GlcNAc(b1-2)Man(a1-3)[Gal(b1-4)GlcNAc(b1-2)Man(a1-6)][Gal(b1-4)GlcNAc(b1-4)]Man(b1-4)GlcNAc(b1-4)[Fuc(a1-6)]GlcNAc
# Method in brief: as §1
# [10] = target: Gal(b1-4)GlcNAc(b1-2)Man(a1-3)[Gal(b1-4)GlcNAc(b1-2)Man(a1-6)][GlcNAc(b1-4)]Man(b1-4)GlcNAc(b1-4)[Fuc(a1-6)]GlcNAc
# Method in brief: as §1
# [11] = target: Gal(b1-4)GlcNAc(b1-2)Man(a1-3)[Gal(b1-4)GlcNAc(b1-2)][GlcNAc(b1-4)]Man(b1-4)GlcNAc(b1-4)GlcNAc
# Method in brief: as §1
# [12] = target: Gal(b1-4)GlcNAc(b1-3)Gal(b1-4)Glc
# Method in brief: as §1
# [13] = target: Gal(b1-4)GlcNAc(b1-3)Gal(b1-4)GlcNAc(b1-3)Gal(b1-4)GlcNAc
# Method in brief: as §1
# [14] = target: Gal(b1-4)GlcNAc(b1-3)Gal(b1-4)GlcNAc(b1-3)Gal(b1-4)GlcNAc(b1-3)Gal(b1-4)GlcNAc(b1-3)Gal(b1-4)GlcNAc(b1-2)Man(a1-3)[Gal(b1-4)GlcNAc(b1-3)Gal(b1-4)GlcNAc(b1-3)Gal(b1-4)GlcNAc(b1-3)Gal(b1-4)GlcNAc(b1-3)Gal(b1-4)GlcNAc(b1-2)Man(a1-6)]Man(b1-4)GlcNAc(b1-4)GlcNAc
# Method in brief: as §1
# [15] = target: Gal(b1-4)GlcNAc(b1-3)Gal(b1-4)GlcNAc(b1-3)Gal(b1-4)GlcNAc(b1-3)Gal(b1-4)GlcNAc(b1-3)Gal(b1-4)GlcNAc(b1-2)[Gal(b1-4)GlcNAc(b1-3)Gal(b1-4)GlcNAc(b1-3)Gal(b1-4)GlcNAc(b1-3)Gal(b1-4)GlcNAc(b1-3)Gal(b1-4)GlcNAc(b1-6)]Man(a1-6)[Gal(b1-4)GlcNAc(b1-3)Gal(b1-4)GlcNAc(b1-3)Gal(b1-4)GlcNAc(b1-3)Gal(b1-4)GlcNAc(b1-3)Gal(b1-4)GlcNAc(b1-2)Man(a1-3)]Man(b1-4)GlcNAc(b1-4)[Fuc(a1-6)]GlcNAc
# Method in brief: as §1
# [16] = target: Gal(b1-4)GlcNAc(b1-3)Gal(b1-4)GlcNAc(b1-3)[Gal(b1-4)GlcNAc(b1-3)Gal(b1-4)GlcNAc(b1-6)]GalNAc
# Method in brief: as §1
# Gal3S(b1-4)GlcNAc6S = target: Gal3S(b1-4)GlcNAc6S
# Method in brief: as §1
# GalNAc(b1-4)GlcNAc6S = target: GalNAc(b1-4)GlcNAc6S
# Method in brief: as §1
# [17] = target: GlcNAc(a1-3)Gal(b1-4)GlcNAc
# Method in brief: as §1
# [18] = target: GlcNAc(a1-4)Gal(b1-3)GlcNAc
# Method in brief: as §1
# [19] = target: GlcNAc(a1-4)Gal(b1-4)GlcNAc(b1-3)Gal(b1-4)Glc
# Method in brief: as §1
# [20] = target: GlcNAc(a1-4)Gal(b1-4)GlcNAc(b1-3)Gal(b1-4)GlcNAc(b1-3)Gal(b1-4)GlcNAc
# Method in brief: as §1
# [21] = target: GlcNAc(a1-4)Gal(b1-4)GlcNAc(b1-3)Gal(b1-4)[Fuc(a1-3)]GlcNAc(b1-3)Gal(b1-4)[Fuc(a1-3)]GlcNAc
# Method in brief: as §1
# [22] = target: GlcNAc(b1-2)Man(a1-3)[GlcNAc(b1-4)][GlcNAc(b1-2)Man(a1-6)]Man(b1-4)GlcNAc(b1-4)[Fuc(a1-6)]GlcNAc
# Method in brief: as §1
# [23] = target: GlcNAc(b1-3)Gal(b1-4)GlcNAc
# Method in brief: as §1
# [24] = target: GlcNAc(b1-3)Gal(b1-4)GlcNAc(b1-3)Gal(b1-4)GlcNAc(b1-2)Man(a1-3)[GlcNAc(b1-3)Gal(b1-4)GlcNAc(b1-3)Gal(b1-4)GlcNAc(b1-2)Man(a1-6)]Man(b1-4)GlcNAc(b1-4)GlcNAc
# Method in brief: as §1
# [25] = target: GlcNAc(b1-3)Gal(b1-4)GlcNAc(b1-3)Gal(b1-4)GlcNAc(b1-2)Man(a1-3)[GlcNAc(b1-3)Gal(b1-4)GlcNAc(b1-3)Gal(b1-4)GlcNAc(b1-2)Man(a1-6)]Man(b1-4)GlcNAc(b1-4)[Fuc(a1-6)]GlcNAc
# Method in brief: as §1
# [26] = target: GlcNAc(b1-3)Gal(b1-4)GlcNAc(b1-3)Gal(b1-4)GlcNAc(b1-3)Gal(b1-4)GlcNAc(b1-2)Man(a1-3)[GlcNAc(b1-3)Gal(b1-4)GlcNAc(b1-3)Gal(b1-4)GlcNAc(b1-3)Gal(b1-4)GlcNAc(b1-2)Man(a1-6)]Man(b1-4)GlcNAc(b1-4)[Fuc(a1-6)]GlcNAc
# Method in brief: as §1
binder,measurement,setting,value
rAAL-2 (Agrocybe aegerita) (protein) MTSNVITQDLPIPVASRGFADIVGFGLDGVVIGRNAVNLQPFLAVKNFAQNAGGWLTTKHVRLIADTTGTGKGDIVGFGNAGVYVSVNNGKNTFADPPKMVIANFGYDAGGWRVEKHLRYLADIRKIGRADIIGFGEKGVLVSRNNGGLNFGPATLVLKDFGYDAGGWRLDRHLRFLADVTGNGHLDIVGFGDKHVFISRNNGDGTFAPAKSVIDNFCIDAGGWKIGDHPRFVADLTGDGTADIIGCGKAGCWVALNNGGGVFGQVKLVINDFGTDKGWQAAKHPRFIADLTGNGRGDVVGFGNAGVYVALNNGDGTFQSAKLVLKDFGVQQGWTVSKHRRFVVDLTGDGCADIIGFGEKETLVSYNDGKGNFGPVKALTNDFSFSGGKWAPETTVCWMANLDSSRH,glycan array binding signal (z-score),[1],-0.083
same,glycan array binding signal (z-score),Fuc(a1-2)[Gal(a1-3)]Gal,-0.221
same,glycan array binding signal (z-score),[2],0.126
same,glycan array binding signal (z-score),[3],-0.342
same,glycan array binding signal (z-score),[4],-0.274
same,glycan array binding signal (z-score),[5],-0.36
same,glycan array binding signal (z-score),[6],0.062
same,glycan array binding signal (z-score),[7],-0.234
same,glycan array binding signal (z-score),[8],-0.064
same,glycan array binding signal (z-score),Gal(b1-4)GlcNAc(b1-2)Man,-0.16
same,glycan array binding signal (z-score),[9],-0.282
same,glycan array binding signal (z-score),[10],-0.482
same,glycan array binding signal (z-score),[11],-0.266
same,glycan array binding signal (z-score),[12],-0.317
same,glycan array binding signal (z-score),[13],-0.113
same,glycan array binding signal (z-score),[14],-0.319
same,glycan array binding signal (z-score),[15],0.032
same,glycan array binding signal (z-score),[16],0.004
same,glycan array binding signal (z-score),Gal3S(b1-4)GlcNAc6S,-0.11
same,glycan array binding signal (z-score),GalNAc(b1-4)GlcNAc6S,-0.107
same,glycan array binding signal (z-score),[17],4.67
same,glycan array binding signal (z-score),[18],3.84
same,glycan array binding signal (z-score),[19],4.64
same,glycan array binding signal (z-score),[20],6.15
same,glycan array binding signal (z-score),[21],3.9
same,glycan array binding signal (z-score),[22],-0.068
same,glycan array binding signal (z-score),[23],4.11
same,glycan array binding signal (z-score),[24],3.92
same,glycan array binding signal (z-score),[25],4.05
same,glycan array binding signal (z-score),[26],4.52
